Data reported in PubChem BioAssay (NCATS).
Inconclusive results are not listed. Unmarked numbers belong to inactive results. Active and inactive are the calls of the source. Calls come from the whole dose curve; as a rule, active = well fitted cell-killing curve with a large enough effect; inconclusive = small, poorly fitted or top-dose-only effect; inactive = flat fitted curve, though single readings scatter.

Assay: Cell Viability - LYMP2-011 (AID 969); note: nearly all actives have a fitted effect of over 60% in size;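 for viability change, negative = cytotoxic: 0% = DMSO only and full inhibition = 92 µM tetraoctylammonium bromide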
Settings: LYMP2-011 lymphoblastoid cells viability; series mostly up to 92.2 µM; viability change, negative = cytotoxic: at the top concentration
From the text: NIH Chemical Genomics Center [NCGC]
NIH Molecular Libraries Screening Centers Network [MLSCN]
National Institutes of Environmental Health Sciences [NIEHS]
National Toxicology Program [NTP]
We have developed a 1536-well cell-based assay for quantitative high throughput screening (qHTS) against a number of cell lines to determine in vitro cytotoxicity of small molecules. This particular assay uses a human lymphoblastoid cell line (LYMP2-011) purchased from Coriell Institute for Medical Research.
NCGC Assay Protocol Summary:
The CellTiter-Glo luminescent cell viability assay (Promega) is a homogeneous method to measure the number of viable cells in culture. The end point readout of this assay is based on quantitation of intracellular ATP, an indicator of metabolic activity, using the luciferase reaction. Luciferase catalyzes the oxidation of beetle Luciferin to oxyluciferin and light in the presence of ATP. The luminescent signal is proportional to amount of ATP present.
Using the CellTiter-Glo luminescent cell viability assay, the amount of cellular ATP was measured in the lymphoblastoid cell line with complete culture medium following compound treatment for 24 hours. The assay was performed in opaque white Kalypsys 1536-well plates. In the screen, tetraoctylammonium bromide was used as positive control. Library compounds were measured for their ability to cause acute toxicity in the cell line, as reflected by a decrease in intracellular ATP levels, in a concentration-dependent manner. […] AC50 values were determined from concentration-response data modeled with the standard Hill equation.
qHTS protocol for CellTiter Glo lymphoblastoid cellular assay
[Step] [Parameter] [Value] [Description]
1. Reagent; 5 uL; 2500 lymphoblastoid cells/well
2. Time; 5 hr; 37 C incubation
4. Controls; 23 nL; Tetraoctylammonium bromide 6.4pM to 92 uM
5. Time; 24 hr; 37 C incubation
6. Reagent; 5 uL; CellTiter Glo reagent
7. Time; 30 min; Room Temperature
8. Detection; Luminescence; Viewlux plate reader
Keywords: cell viability, cytotoxicity, lymphoblastoid cell line, luminescence, NTPHTS, NTPHTS_NCGC, NIEHS, DSSTox, MLSMR, MLSCN, NIH Roadmap, qHTS, NCGC
Potency is the fitted concentration of half-maximal effect.

SMILES	viability change, negative = cytotoxic	Potency
O=[N+]([O-])c1ccccc1O	0.379%	–
O=C(O)C(Br)Br	-13%	–
NNC(N)=S	-4.5%	–
c1ccc(N=NNc2ccccc2)cc1	-9.72%	–
CCSC(=O)N1CCCCCC1	1.25%	–
CC(C)Br	-2.12%	–
CCBr	2.36%	–
O=[N+]([O-])c1ccc(O)c([N+](=O)[O-])c1	-4.38%	–
Nc1ccc(-c2ccc(N)cc2)cc1	0.896%	–
S=c1[nH]c2ccccc2[nH]1	-0.743%	–
CC(C)(COCC1CO1)COCC1CO1 (stereo not given)	-12.8%	–
NC1CCC(CC2CCC(N)CC2)CC1 (stereo not given)	-5.57%	–
O=[N+]([O-])CCO	0.177%	–
CN(C)N=O	3.77%	–
c1ccc(NNc2ccccc2)cc1	4.78%	–
CCCCC(=O)Cl	-6.13%	–
OCC(Cl)CCl (stereo not given)	-2.96%	–
CCOC(=O)C1OC1(C)c1ccccc1 (stereo not given)	4.51%	–
O=C(O)c1cc(Cl)ccc1Cl	-0.0849%	–
O=[N+]([O-])c1cc(Cl)c(Cl)c(Cl)c1	-9.31%	–

SMILES	viability change, negative = cytotoxic	Potency
CCCCOC(C)=O	1.12%	–
CC(C)CC(C)N (stereo not given)	-11.4%	–
O=[N+]([O-])c1c(Cl)c(Cl)c(Cl)c(Cl)c1Cl	1.03%	–
O=S(=O)(O)F	-8.78%	–
CCCBr	-3.23%	–
ClCCBr	-0.498%	–
CC1CC(=O)O1 (stereo not given)	-1.68%	–
N#CCCC#N	3.05%	–
O=[N+]([O-])c1cc(Cl)c(Cl)cc1Cl	-0.348%	–
COC(=O)Nc1nc2ccccc2[nH]1	-22%	–
O=C(O)C(Cl)(Cl)Br	-1.79%	–
Brc1ccc(Oc2ccc(Br)cc2Br)c(Br)c1	-2.31%	–
OC[P+](CO)(CO)CO	–	39.8 µM (active)
O=C(Cl)c1ccccc1F	7.16%	–
COP(=S)(OC)SCn1nnc2ccccc2c1=O	2.67%	–
CC(C)OS(C)(=O)=O	-5.28%	–
O=Cc1ccc(Cl)cc1Cl	-9.67%	–
ClC=CCl	-0.408%	–
Clc1cccc(Cl)c1	1.71%	–
C=CC=O	-12.2%	–
